Assay results as given in PubChem BioAssay (NCATS).
Records with an inconclusive call do not appear. A call without a number means that no potency is given here. The source made the active and inactive calls. Calls come from the whole dose curve; as a rule, active = well fitted inhibition curve with a large enough effect; inconclusive = small, poorly fitted or top-dose-only effect; inactive = flat fitted curve, though single readings scatter.

The molecules below were run against Calcium and integrin-binding protein 1 (Homo sapiens) (UniProt Q99828) (assay: Primary qHTS for Identification of Calcium Integrin Binding Protein 1 (CIB1) Competitor (AID 1508620; note: top concentration of the series differs between compounds)). Conditions: CIB1-GST / FITC-alphaIIb peptide fluorescence polarization; series mostly up to 57.7 µM.
Chain of Calcium and integrin-binding protein 1 (Homo sapiens) (Q99828 whole entry, looked up): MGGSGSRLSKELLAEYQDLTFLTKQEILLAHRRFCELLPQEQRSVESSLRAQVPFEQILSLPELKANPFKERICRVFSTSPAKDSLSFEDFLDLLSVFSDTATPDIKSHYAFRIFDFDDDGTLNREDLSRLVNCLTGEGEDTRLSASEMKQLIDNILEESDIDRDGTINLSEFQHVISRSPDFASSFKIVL
How it was run: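 Fluorescence polarization competition: GST-tagged CIB1 (1 uM final) preincubated with compound 15 min at room temperature, then FITC-labelled alphaIIb peptide (100 nM final) added. After 15 min at room temperature, polarization read at Ex 480/Em 540.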

| SMILES | Potency |
| --- | --- |
| N#Cc1ccc(NC(=O)Nc2ccccc2Br)c2n[nH]nc12 | inactive |
| C[C@H](NC(=O)C(=O)Nc1ccccc1C(C)(C)C)C(=O)N[C@@H](CC(=O)O)C(=O)COc1c(F)c(F)cc(F)c1F | inactive |
| CN(C)C1CCN(C(=O)c2ccc(NC(=O)Nc3nc(N4CCOCC4)nc(N4CCOCC4)n3)cc2)CC1 | inactive |
| Cc1ccc(F)c(NC(=O)Nc2ccc(-c3cccc4[nH]nc(N)c34)cc2)c1 | inactive |
| COC(=O)C1=CO[C@@H](O)[C@@H]2C(CO)=CC[C@@H]12 | inactive |
| C=C1C(=O)OC2C=C(C)CCC=C(C)CCC12 (stereo unspecified) | inactive |
| CC(C(=O)O)c1ccc(-c2ccccc2)c(F)c1 (stereo unspecified) | inactive |
| CO[C@H]1C[C@@H]2CC[C@@H](C)[C@@](O)(O2)C(=O)C(=O)N2CCCC[C@@H]2C(=O)O[C@H]([C@H](C)C[C@@H]2CC[C@H](OCCO)[C@H](OC)C2)CC(=O)[C@H](C)C=C(C)[C@@H](O)[C@@H](OC)C(=O)[C@H](C)C[C@H](C)C=CC=CC=C1C | inactive |
| CC(C)C[C@H](CC(=O)O)C(=O)N[C@@H](Cc1c[nH]c2ccccc12)C(=O)N[C@@H](C)c1ccccc1 | inactive |
| O=C1c2ccccc2-[n+]2ccc3c([nH]c4ccccc43)c21 | inactive |
| CS(=O)(=O)N(Cc1ccco1)CC(O)Cn1c2ccccc2c2ccccc21 (stereo unspecified) | inactive |
| O=C(O)C=Cc1ccc(O)c(O)c1 | inactive |
| COc1ccc(C2Sc3ccccc3N(CCN(C)C)C(=O)C2OC(C)=O)cc1 (stereo unspecified) | inactive |
| C=CCc1ccc(O)c(-c2ccc(O)c(CC=C)c2)c1 | inactive |
| CO[C@H]1C=CO[C@@]2(C)Oc3c(C)c(O)c4c(O)c(c5c(c4c3C2=O)NC2(CCN(CC(C)C)CC2)N=5)=NC(=O)C(C)=CC=C[C@H](C)[C@H](O)[C@@H](C)[C@@H](O)[C@@H](C)[C@H](OC(C)=O)[C@H]1C | inactive |
| O=C(NCc1ccccc1)c1csc(Nc2ccncn2)n1 | inactive |
| O=C(O)c1ccc(-c2c[nH]c3ncc(-c4ccccc4)cc23)cc1C1CCCC1 | inactive |
| Oc1ccc(C2CCN(c3ccnc4ccccc34)CC2)cc1O | inactive |

| SMILES | Potency |
| --- | --- |
| CO[C@H]1C[C@@H]2CC[C@@H](C)[C@@](O)(O2)C(=O)C(=O)N2CCCC[C@@H]2C(=O)O[C@H]([C@H](C)C[C@@H]2CC[C@H](OP(C)(C)=O)[C@H](OC)C2)CC(=O)[C@H](C)C=C(C)[C@@H](O)[C@@H](OC)C(=O)[C@H](C)C[C@H](C)C=CC=CC=C1C | inactive |
| O=c1cc(-c2ccccc2)oc2cc(O)cc(O)c12 | inactive |
| COc1cccc([C@@H](C)NCCCc2ccccc2Cl)c1 | inactive |
| CC(=O)OC1C(C)OC(Oc2c(-c3ccc(O)cc3)oc3cc(O)cc(O)c3c2=O)C(O)C1OC(C)=O (stereo unspecified) | inactive |
| C[C@@H]1CCN(C(=O)CC#N)C[C@H]1N(C)c1ncnc2[nH]ccc12 | inactive |
| COc1ccc(C2CC(c3ccccc3)=NN2c2ccc(S(N)(=O)=O)cc2)cc1 (stereo unspecified) | inactive |
| O=C(O)[C@H]1O[C@H](Oc2cc3oc(-c4ccccc4)cc(=O)c3c(O)c2O)[C@H](O)[C@@H](O)[C@H]1O | inactive |
| CCC(=O)NC[C@H](Cc1ccc(OCCc2nc(-c3ccccc3)oc2C)cc1)NC(C)=CC(=O)c1ccc(C(F)(F)F)cc1 | inactive |
| CCN(CC)CCOc1ccc(C(=C(Cl)c2ccccc2)c2ccccc2)cc1 | inactive |
| O=C1NC(=O)C(=Cc2ccc3nccnc3c2)S1 | inactive |
| CN(C[C@@H]1COCCO1)S(=O)(=O)Nc1ccc2ccc3ncc(-c4cnn(C)c4)cc3c(=O)c2c1 | inactive |
| Cc1c(O)cccc1C(=O)N[C@@H](CSc1ccccc1)[C@H](O)CN1C[C@H]2CCCC[C@@H]2C[C@@H]1C(=O)NC(C)(C)C | inactive |
| CO[C@H]1C[C@@H]2CC[C@@H](C)[C@@](O)(O2)C(=O)C(=O)N2CCCC[C@@H]2C(=O)O[C@H]([C@H](C)C[C@@H]2CC[C@H](OC(=O)C(C)(CO)CO)[C@H](OC)C2)CC(=O)[C@H](C)C=C(C)[C@@H](O)[C@@H](OC)C(=O)[C@H](C)C[C@H](C)C=CC=CC=C1C | inactive |
| Cn1cc(C=C2C(=O)Nc3cccnc32)c2ccccc21 | inactive |
| CC[C@H]1OC(=O)[C@H](C)[C@@H](O[C@H]2C[C@@](C)(OC)[C@@H](O)[C@H](C)O2)[C@H](C)[C@@H](O[C@@H]2O[C@H](C)C[C@H](N(C)C)[C@@H]2O)[C@](C)(O)C[C@@H](C)CN(C)[C@H](C)[C@@H](O)[C@]1(C)O | inactive |
| Nc1ncnc2c1ncn2[C@@H]1O[C@H](CO)C[C@@H]1O | inactive |
| COc1ccc(Cc2ccc(NC(N)=O)cc2)cc1-c1cccc(Cl)c1 | inactive |
| CC[C@]1(O)C[C@@H]2CN(CCc3c([nH]c4ccccc34)[C@@](C(=O)OC)(c3cc4c(cc3OC)N(C=O)[C@@H]3C45CCN4CC=C[C@](CC)([C@H]45)[C@@H](OC(C)=O)[C@]3(O)C(=O)OC)C2)C1 (stereo partly specified) | inactive |
